The campaign covered roughly 220,000 compounds. About 5,700 (2.6%) were called active. Entries that show only a call come without a potency. About 18% were inconclusive and are not listed. Calls come from the whole dose curve; as a rule, active = well fitted inhibition curve with a large enough effect; inconclusive = small, poorly fitted or top-dose-only effect; inactive = no such curve, though single readings can be large or run the other way. This excerpt belongs to a sample that is enriched for actives.
target: Lysine-specific demethylase 5B (Homo sapiens) (UniProt Q9UGL1); test: Primary screen for KDM5B Histone Demethylases FDH-coupled qHTS; details: FDH-coupled NADH fluorescence (FDH is formaldehyde dehydrogenase); series mostly up to 57.7 µM; note: nearly all actives have a fitted effect of over 70% in size
Sequence (Q9UGL1 whole entry, looked up, the tested form may be a part): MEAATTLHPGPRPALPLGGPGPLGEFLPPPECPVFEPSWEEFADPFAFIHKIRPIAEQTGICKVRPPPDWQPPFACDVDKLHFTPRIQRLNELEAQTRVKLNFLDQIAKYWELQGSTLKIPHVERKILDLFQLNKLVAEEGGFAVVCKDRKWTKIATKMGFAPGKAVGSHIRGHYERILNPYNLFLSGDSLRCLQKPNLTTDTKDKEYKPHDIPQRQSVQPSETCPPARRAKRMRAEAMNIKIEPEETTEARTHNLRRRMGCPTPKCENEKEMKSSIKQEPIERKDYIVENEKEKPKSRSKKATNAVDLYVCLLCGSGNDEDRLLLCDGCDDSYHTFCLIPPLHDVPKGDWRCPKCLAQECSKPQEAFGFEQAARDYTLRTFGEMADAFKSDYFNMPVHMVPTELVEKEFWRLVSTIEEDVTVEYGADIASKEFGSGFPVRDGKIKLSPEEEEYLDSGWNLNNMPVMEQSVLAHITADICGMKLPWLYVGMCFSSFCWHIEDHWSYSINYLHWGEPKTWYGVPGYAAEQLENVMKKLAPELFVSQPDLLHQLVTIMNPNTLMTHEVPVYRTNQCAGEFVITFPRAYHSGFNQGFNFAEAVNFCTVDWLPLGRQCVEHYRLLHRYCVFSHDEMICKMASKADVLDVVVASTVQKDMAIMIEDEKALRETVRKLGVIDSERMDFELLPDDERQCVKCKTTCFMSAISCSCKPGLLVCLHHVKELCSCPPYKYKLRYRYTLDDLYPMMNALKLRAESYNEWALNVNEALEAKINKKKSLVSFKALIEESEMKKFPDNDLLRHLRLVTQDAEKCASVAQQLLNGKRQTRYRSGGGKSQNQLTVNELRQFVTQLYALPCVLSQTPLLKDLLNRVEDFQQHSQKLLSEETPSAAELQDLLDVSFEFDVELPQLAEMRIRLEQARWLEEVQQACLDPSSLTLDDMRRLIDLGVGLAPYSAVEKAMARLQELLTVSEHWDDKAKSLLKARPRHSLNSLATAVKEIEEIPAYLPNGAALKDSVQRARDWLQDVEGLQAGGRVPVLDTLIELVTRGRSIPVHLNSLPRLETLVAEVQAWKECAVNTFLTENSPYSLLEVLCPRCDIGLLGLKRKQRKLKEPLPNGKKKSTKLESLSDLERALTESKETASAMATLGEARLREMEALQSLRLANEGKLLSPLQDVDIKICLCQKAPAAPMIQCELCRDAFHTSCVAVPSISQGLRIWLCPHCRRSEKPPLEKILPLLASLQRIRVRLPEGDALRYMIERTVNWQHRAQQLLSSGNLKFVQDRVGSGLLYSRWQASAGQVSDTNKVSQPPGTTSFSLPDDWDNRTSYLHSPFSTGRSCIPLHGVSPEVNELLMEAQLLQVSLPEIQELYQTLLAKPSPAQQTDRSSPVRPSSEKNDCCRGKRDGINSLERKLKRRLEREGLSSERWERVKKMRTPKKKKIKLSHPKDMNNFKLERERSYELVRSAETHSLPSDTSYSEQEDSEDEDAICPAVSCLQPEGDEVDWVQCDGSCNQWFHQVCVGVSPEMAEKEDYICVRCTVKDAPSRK
Summary of the method: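 Inhibition is measured as reduced NADH fluorescence generation from FDH coupling to formaldehyde release. Truncated KDM5BΔAP at 200 nM final acts on H3K4me3 peptide (12.5 µM in substrate mix) in pH 7.5 HEPES buffer with Tween-20, 30 min, room temperature.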
Potency is the fitted concentration of half-maximal effect.

SMILES	Potency
Cc1ccc(CNC(=O)c2cccc3cccnc23)cc1	inactive
COCC1CN(C(C)=O)CC12CCN(C(=O)NCc1cccc(OC)c1)CC2 (stereo not drawn)	inactive
COc1cccc(-c2cc(C3CCN(C(=O)Nc4ccccc4C)CC3)[nH]n2)c1	inactive
CCCOCCCNC(=O)c1c(C)noc1-c1cc(OC)c(OC)c(OC)c1	28.2 µM (active)
Cc1cc2c(s1)CCCCCCCCCC/C2=N\Nc1ccc([N+](=O)[O-])cc1	inactive
COc1ccccc1-n1nc(CC(N)=O)nc1C1CCCCn2nnnc21 (stereo not drawn)	inactive
Brc1ccc(-c2noc(-c3ccccc3)n2)o1	inactive
CCOC(=O)CN(CCOC)C(=O)CCCc1ccccc1	inactive
CCOc1ccc(/C=C2/Cc3c(O)cccc3C2=O)cc1	inactive
Cc1cc(Br)c(S(=O)(=O)NCCO)cc1C	inactive
O=C1CCN(C(=O)c2nccc3ccccc23)CCOCCN1	inactive
Cc1cccnc1C(=O)N[C@@H]1CN(c2ncccn2)C[C@H]1CO	20 µM (active)
COc1ccc(S(=O)(=O)NCCOc2ccccc2)cc1F	inactive
CCCn1nc(C(=O)Nc2sc3c(c2C(N)=O)CCC3)c2ccccc2c1=O	inactive
Cc1c(-c2ccccc2)nc2ccccc2c1C(=O)OCC(N)=O	inactive
CNc1ncc(C(=O)N[C@@H]2COCC[C@@H]2OCc2c(C)noc2C)cn1	28.2 µM (active)
COc1ccc(CN(C)C(=O)c2nn(C)c(=O)c3ccccc23)cc1F	inactive
CN(c1ccccc1)c1cc(=O)c2ccnc(-c3ccc(CO)cc3)c2o1	inactive
CC(C)c1nc(CNC(=O)c2ccc(N(C)C)nc2)no1	inactive
CCc1ccc(C(=O)Nc2ccccc2O)o1	inactive
O=C(c1cc2cccnn2n1)N1CCOCC1	31.6 µM (active)
Cc1cn2nc(C(=O)Nc3cc(F)cc(F)c3)cc2c(N(C)Cc2ccccc2)n1	25.1 µM (active)
NC(=O)c1cccc(-c2ncc3c(n2)OCCN(Cc2ccccc2)C3=O)c1	inactive
O=C(Cn1c(=O)c2c(ncn2C2CCCC2)n(Cc2ccccc2)c1=O)NC1CCS(=O)(=O)C1 (stereo not drawn)	inactive
COc1ccc(-c2noc3ncnc(N4CCC(C(=O)NCCN5CCCCC5)CC4)c23)cc1	inactive
Cc1nn2c(c1-c1ccccc1-c1ccccc1)N(CC1CC1)CCC2	28.2 µM (active)

SMILES	Potency
CC(=O)N1CCN(C(=O)C[C@@H]2c3nc(NC(=O)c4cccs4)sc3C[C@@H]3[C@](C)(CO)[C@H](O)CC[C@]32C)CC1	inactive
CCn1ccc2cc(S(=O)(=O)N3CCC(C(=O)N4CCN(C)CC4)CC3)ccc21	inactive
CCCCN(CCCC)c1cccc(-c2cccc(N(CCCC)CCCC)c2)c1	inactive
CNc1nc(C(=O)NCc2ccc3[nH]c(-c4ccc(F)cc4)c(C)c3c2)cs1	5.62 µM (active)
CCc1noc(-c2cn(C3CCN(C(=O)C4(c5ccccc5)CC4)C3)nn2)n1 (stereo not drawn)	inactive
O=C(c1ccc(C(F)(F)F)cc1)N1CCn2c(nn(-c3cccc(Cl)c3)c2=O)C1	inactive
Cc1cn2nc(C(=O)NCc3ccc(F)cc3)cc2c(N2CCCC2)n1	25.1 µM (active)
O=[N+]([O-])c1ccc(/C=N/OCc2cc(F)cc3cccnc23)cc1	inactive
O=C(CSc1nc(-c2cccc(F)c2)[nH]c1-c1ccccc1)Nc1ccc2c(c1)OCO2	inactive
N#C/C(=C/c1cccnc1)C(=O)NCCc1ccccc1	inactive
CCn1cc(-c2ccc(C)cc2)cc1C(=O)NCc1cccnc1	inactive
COc1ccc(OC2CN(Cc3cccn3C)C2)cc1	44.7 µM (active)
O=C(Nc1c(-c2ccc(F)cc2)nc2ccccn12)c1cccc(F)c1	inactive
O=C(N/N=C/c1ccccc1Cl)c1ccc(Cl)s1	inactive
Cc1ccc(C2(O)CCN(c3nccc(CCC(F)(F)F)n3)CC2)nc1	22.4 µM (active)
CC(C)(C)c1ccc(N2C(=O)[C@@H]3C[C@@H](NC(=O)[C@@H](O)c4ccccc4)CCN3C2=O)cc1	inactive
COCCOc1ccc(-c2noc([C@@H]3CCCN3Cc3cccnc3)n2)cn1	inactive
O=C(NC1C[C@H]2CC[C@@H](C1)N2S(=O)(=O)c1ccc2c(c1)OCCO2)c1ccc(F)cc1 (stereo partly drawn)	inactive
COc1cccc(C(=O)Oc2ccc(C3(c4ccc(OC(=O)c5cccc(OC)c5)cc4)OC(=O)c4ccccc43)cc2)c1	inactive
Cn1c(=O)[nH]c(=O)c2c1nc(N1CCC(Cc3ccccc3)CC1)n2CCCc1ccccc1	inactive
CN(CC(=O)Nc1ccc2c(c1)OC1(CCCCC1)O2)Cc1cccs1	inactive
Cn1c(SCC(=O)N2CCCC2)nnc1-c1ccc2c(c1)OCO2	inactive
O=c1cc(-c2cccnc2)oc2c(-c3ccccc3O)nccc12	inactive
Cc1cccc(NC(CNS(=O)(=O)c2ccccc2)c2ccccc2)c1 (stereo not drawn)	inactive
COC(=O)C1CCN(C(=O)CC[C@H]2CNC(=O)[C@@H]3[C@@H](CCN3Cc3cccs3)N2C)CC1	inactive
CN(c1ccccc1)S(=O)(=O)c1ccc(NC(=O)COc2ccccc2)cc1	inactive

SMILES	Potency
CC(Sc1nc(N)cc(N)n1)C(=O)c1ccc(Cl)cc1 (stereo not drawn)	inactive
O=C(Cn1ncn2nc(-c3cccs3)cc2c1=O)N1CCCCCC1	inactive
COC(=O)CC(NC(=O)c1nn(C)c(=O)c2ccccc12)c1ccccc1 (stereo not drawn)	inactive
C=CCCC(CN1CCCC1)Oc1cncc(C(=O)N2CCCC2)n1 (stereo not drawn)	8.91 µM (active)
COc1ccc(Nc2ccccc2)cc1	inactive
O=C(c1ccc(Cl)cc1)N(Cc1ccco1)c1ccc(O)cc1	inactive
Cn1c(CCN2CCCCC2)nc2cc(NC(=O)c3ccccc3Cl)ccc21	inactive
O=C(NC1CC1)c1ccc2c(c1)C1(CCN(CC3CC3)C1)CN2Cc1ccccc1 (stereo not drawn)	31.6 µM (active)
Cn1cc(-c2cnc3n[nH]c(-c4ccccc4)c3n2)cn1	35.5 µM (active)
COc1ccc(C2=NOC(C(=O)Nc3cc(C)nn3-c3ccccc3)C2)cc1 (stereo not drawn)	inactive
COc1cc(CNCC(O)c2ccccc2)ccc1Oc1nnnn1-c1ccccc1 (stereo not drawn)	inactive
Cc1ccc2[nH]c(=O)c(CCC(=O)NCc3ccncc3)cc2c1	25.1 µM (active)
O=C(NCc1cccnc1)c1cnc2ccccc2n1	inactive
O=C1COc2ccc(Nc3ccccc3F)nc2CN1Cc1ccccc1F	35.5 µM (active)
O=C(CSc1nccn1Cc1ccc(Cl)cc1)NCc1ccccc1	inactive
CCOc1cc(CNc2nn[nH]n2)ccc1OCc1ccccc1Cl	inactive
Cc1noc(C)c1COc1ccc(C(=O)NCCOc2ccccc2)cc1	inactive
Cc1ccc2[nH]cc(CCNC(=O)c3ccc(F)c(F)c3)c2c1	inactive
O=C(c1ccccc1F)N1CCC2(CC1)C(=O)Nc1ccccc12	inactive
Cc1ccc(-n2nnnc2C2(Nc3ccccc3)CCCC2)cc1	inactive
O=C(CSc1ncc(-c2ccc(Cl)cc2)o1)Nc1ccc(F)cc1	inactive
CC(NC(=O)c1ccco1)c1ccc(-c2ccccc2)cc1 (stereo not drawn)	inactive
COc1cccc(N(CC(=O)NC2CCCC2)C(=O)Cn2nnc(-c3ccc(C)o3)n2)c1	inactive
CCNC(=O)[C@@H]1CCCN1[C@@H](C(=O)NC)c1ccccc1OC	inactive
O=C(Cn1nc2c(cc1=O)CCCC2)Nc1cc(C(F)(F)F)ccc1Cl	inactive
O=C(NCCCNC(=O)c1nc2ccccc2c(=O)[nH]1)c1cccnc1	inactive

SMILES	Potency
CC1CCN(C(=O)C[C@@H]2c3nc(NC(=O)c4ccnc(Cl)c4)sc3C[C@@H]3[C@](C)(CO)[C@H](O)CC[C@]32C)CC1	inactive
Cc1ccc(-c2ccc3nnc(CNC(=O)c4ccccn4)n3n2)cc1	31.6 µM (active)
O=C(Nc1ccc(CC23CC4CC(CC(C4)C2)C3)cc1)c1ccc(Cl)cc1Cl	inactive
CCCCc1ccc(C(=O)NCc2cccnc2)cc1	inactive
CSc1ccc(CN(C)S(=O)(=O)c2ccc3c(c2)OCCCO3)cc1	inactive
CN(C)C(=O)c1nc(-c2cccnc2)c2ccccn12	inactive
O=C(CCc1ncc(-c2ccccc2)o1)Nc1nc2ccccc2s1	inactive
COc1ccc(-c2noc([C@@H]3CCCN3C(=O)CCCc3ccccc3)n2)cc1OC	inactive
COc1ccccc1-c1nc(C(=O)NCc2cccs2)n2ccncc12	28.2 µM (active)
CC(=O)Nc1cc(C(=O)NCc2ccc(F)cc2)ccc1Sc1ccc(F)cc1	inactive
COc1cccc(CNC(=O)Cn2c(N(C)Cc3ccccc3)nc(C)cc2=O)c1OC	inactive
COc1cccc(NC(=O)O[C@@H]2CO[C@H]3[C@@H]2OC[C@@H]3Nc2nccc(-c3cccs3)n2)c1	15.8 µM (active)
CSc1ncc(C(=O)NCCCc2ccccc2)c(C)n1	inactive
COc1ccccc1CC(=O)N1CCc2c(nc3cc(-c4ccccc4Cl)[nH]n3c2=O)C1	inactive
O=C(NCc1nnc2c(-c3nc(C4CC4)no3)cccn12)c1cccnc1	25.1 µM (active)
COc1ccccc1N1CCN(C(=O)c2ccccc2-c2ncc[nH]2)CC1=O	inactive
O=C(CSc1nc2ccccc2nc1N1CCCC1)N1CCN(c2ccccc2)CC1	inactive
Cc1cccc(-c2cccc(NC(=O)C3CCCN(C(=O)CC(F)(F)F)C3)c2)c1 (stereo not drawn)	inactive
COc1ccc(-c2ccc3ncc(Nc4ccc(C(F)(F)F)cc4)n3n2)cn1	inactive
CN(C)C(=O)c1ccc(OCc2coc(-c3cccc(F)c3)n2)cc1	inactive
CC(=O)Oc1ccc(C(=O)Nc2ccc(O)c(-c3nc4ccccc4o3)c2)cc1	inactive
CN1C[C@]2(C=C3CCCCC3n3c(=O)n(-c4ccccc4)c(=O)n32)N=C1NC(=O)c1ccccc1 (stereo partly drawn)	inactive
CC(C)(C)c1ccc(C(=O)NN=C2CCCCC2)cc1	inactive
O=c1oc2ccccc2c(N2CCCC2)c1NS(=O)(=O)c1cccc(F)c1	inactive
Fc1ccc(-c2ccnc3nc(C4CCC4)nn23)cc1	31.6 µM (active)

— PubChem BioAssay AID1347165 (National Center for Advancing Translational Sciences (NCATS), 2019)
